Source: PubChem BioAssay (NCATS)
Results filed as inconclusive are left out. Activity calls are given as the source filed them. Calls follow the shape of the dose curve; as a rule, active = well fitted curve in the direction sought with a large enough effect; inconclusive = small, poorly fitted or top-dose-only effect, or another doubt; inactive = no such curve, though single readings can be large; an effect the other way counts as inactive or inconclusive.

Experiments:
[1] = qHTS assay for measurement of the activity of small molecule inhibitors on Zika virus induced Caspase-3 activity in human iPSC derived neural progenitor cells (hNPCs) (AID 1224857); also: nearly all actives have a fitted effect of over 65% in size
How it was run: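 Pretreat hNPCs with compound 1 h; infect ZIKV 2 FFU/cell; 6 h 37 C, 5% CO2; Caspase-Glo 3/7, 30 min RT; luminescence; normalize to no-virus and virus-only wells.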

[2] = qHTS assay for measurement of the activity of small molecule inhibitors on Zika virus induced Caspase-3 activity in human astrocytoma cells (AID 1224859)
How it was run: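 Human SNB-19 astrocytoma cells in RPMI 1640 with 10% FBS receive compound one hour ahead of Zika virus at 2 FFU/cell. After 6 h infection, caspase-3/7 activity is detected by Caspase-Glo luminescence.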

[3] = qHTS assay to identify small molecule inhibitors of chordoma cells - UCH-2 (AID 1259356); also: series mostly up to about 46 µM
[4] = P-glycoprotein substrates identified in KB-8-5-11 adenocarcinoma cell line, qHTS therapeutic library screen (AID 1346987); settings: outcome: dose series up to 44.5 µM; also: series mostly up to about 44 µM; nearly all actives have a fitted effect of over 65% in size
How it was run: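 P-gp-mediated resistance screen: KB-8-5-11 cells treated 72 h with compounds in dose-response. CellTiter-Glo viability.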

[5] = NS1 protein of Zika virus - qHTS assay to identify small molecule inhibitors in human HEK 293 cells (AID 1347053); also: series mostly up to about 46 µM; nearly all actives have a fitted effect of over 55% in size
How it was run: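 Following 20 h seeding, HEK 293 cells took compound, then 1 h later ZIKV MR766 (MOI = 0.5). Incubation ran 24 h at 37 C before TR-FRET detection of NS1; a drop in signal indicates inhibition.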

[6] = qHTS of pediatric cancer cell lines to identify multiple opportunities for drug repurposing: Primary screen for TC32 cells (AID 1347089); also: nearly all actives have a fitted effect of over 60% in size
How it was run: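 qHTS, TC32, 48 h drug treatment, CellTiter-Glo luminescence as a proxy for metabolically active cells; primary top concentration 46 µM (MIPE 11-pt, NPC 8-pt); confirmatory 11-pt.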

[7] = qHTS of pediatric cancer cell lines to identify multiple opportunities for drug repurposing: Primary screen for DAOY cells (AID 1347090); also: series mostly up to about 46 µM; nearly all actives have a fitted effect of over 55% in size
How it was run: (§1)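 Cell viability, CellTiter-Glo luminescence; 500-1,000 cells/well, 8- or 11-point titration, 48 h compound exposure at 37 degrees C, 5% CO2. Controls: DMSO neutral, bortezomib 2.3 µM final as positive.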

[8] = qHTS of pediatric cancer cell lines to identify multiple opportunities for drug repurposing: Primary screen for SJ-GBM2 cells (AID 1347091)
How it was run: as §1

[9] = qHTS of pediatric cancer cell lines to identify multiple opportunities for drug repurposing: Primary screen for A673 cells (AID 1347092); also: nearly all actives have a fitted effect of over 45% in size
How it was run: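 Luminescence from CellTiter-Glo, taken after 15 min at room temperature, served as the proxy for metabolically active cells following 48 h treatment. Both potency and efficacy were taken from curves fitted to the titration data.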

[10] = qHTS of pediatric cancer cell lines to identify multiple opportunities for drug repurposing: Primary screen for SK-N-MC cells (AID 1347093); also: potency is read from the fitted curve at half-maximal effect
How it was run: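 Metabolically active cells were quantified by ATP-dependent luminescence (CellTiter-Glo, 15 min at room temperature) following 48 h treatment. Cells had been plated at 500-1,000 per well and settled for 5 h beforehand.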

[11] = qHTS of pediatric cancer cell lines to identify multiple opportunities for drug repurposing: Primary screen for BT-37 cells (AID 1347094); also: series mostly up to about 57 µM
How it was run: (§2)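 ATP-based luminescence (CellTiter-Glo) quantifies viability after a 48-hour exposure. Compounds are dosed across 8 or 11 final concentrations; DMSO and 2.3 µM bortezomib serve as controls.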

[12] = qHTS of pediatric cancer cell lines to identify multiple opportunities for drug repurposing: Primary screen for NB-EBc1 cells (AID 1347095)
How it was run: as §2

[13] = qHTS of pediatric cancer cell lines to identify multiple opportunities for drug repurposing: Primary screen for U-2 OS cells (AID 1347096); also: nearly all actives have a fitted effect of over 50% in size
How it was run: (§3)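 Cells (500-1,000/well) rested 5 h, then received compounds for 48 h; metabolically active cells were measured by CellTiter-Glo luminescence. Final concentrations spanned up to 46 µM (MIPE, 11-point) or 0.59 nM-46 µM (NPC, 8-point) in primary screens, 11-point in follow-ups.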

[14] = qHTS of pediatric cancer cell lines to identify multiple opportunities for drug repurposing: Primary screen for Saos-2 cells (AID 1347097); also: nearly all actives have a fitted effect of over 40% in size
How it was run: as §2

[15] = qHTS of pediatric cancer cell lines to identify multiple opportunities for drug repurposing: Primary screen for SK-N-SH cells (AID 1347098); also: nearly all actives have a fitted effect of over 65% in size
How it was run: as §3

[16] = qHTS of pediatric cancer cell lines to identify multiple opportunities for drug repurposing: Primary screen for NB1643 cells (AID 1347099); also: nearly all actives have a fitted effect of over 50% in size
How it was run: as §2

[17] = qHTS of pediatric cancer cell lines to identify multiple opportunities for drug repurposing: Primary screen for LAN-5 cells (AID 1347100)
How it was run: as §3

[18] = qHTS of pediatric cancer cell lines to identify multiple opportunities for drug repurposing: Primary screen for BT-12 cells (AID 1347101); also: nearly all actives have a fitted effect of over 25% in size
How it was run: as §3

[19] = qHTS assay to identify small molecule inhibitors of chordoma cells - UCH-1 (AID 1259355); also: nearly all actives have a fitted effect of over 55% in size
How it was run: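 Seed 800 cells per well; incubate overnight at 37 C, 5% CO2. Add test compounds (15 concentrations), then the auranofin–topoisomerase-agent combination. Incubate 48hr, add CellTiter-Glo, wait 30min, read luminescence.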

Measured: Potency

NS(=O)(=O)c1ccc(C(=O)O)cc1
not listed: [19]
inactive: all other assays above

O=C(O)C(S)C(S)C(=O)O (centres undefined)
not listed: [4] | [18] | [19]
inactive: all other assays above

Cc1[nH]c(C)c(Cl)c(=O)c1Cl
not listed: [19]
inactive: all other assays above

CCN1CC(CCN2CCOCC2)C(c2ccccc2)(c2ccccc2)C1=O (centres undefined)
not listed: [4] | [10] | [15] | [18] | [19]
inactive: all other assays above

CCOC(=O)c1cccnc1
not listed: [19]
inactive: all other assays above

Cc1c(NC(C)C)c(=O)n(-c2ccccc2)n1C
not listed: [2] | [14]
inactive: all other assays above

COc1cc(O)cc(O)c1
not listed: [2] | [15]
inactive: all other assays above

COC(=O)N/N=C/c1c[n+]([O-])c2ccccc2[n+]1[O-]
not listed: [2] | [14] | [15]
inactive: all other assays above

Nc1ncnc(Nc2ccccc2)n1
not listed: [2] | [4] | [14] | [19]
inactive: all other assays above

O=C(CCBr)N1CCN(C(=O)CCBr)CC1
not listed: [2] | [15]
inactive: all other assays above

O=C(/C=C/c1ccc(O)c(O)c1)O[C@@H]1C[C@@](OC(=O)/C=C/c2ccc(O)c(O)c2)(C(=O)O)C[C@@H](O)[C@@H]1O
not listed: [2] | [19]
inactive: all other assays above

CCCNC(C)C(=O)Nc1c(C)csc1C(=O)OC (centres undefined)
not listed: [2] | [14]
inactive: all other assays above

O=C(OOC(=O)c1ccccc1)c1ccccc1
not listed: [2] | [10] | [18]
inactive: all other assays above

CCOC(=O)OC(C)OC(=O)[C@@H]1N2C(=O)[C@@H](NC(=O)[C@H](N)c3ccccc3)[C@H]2SC1(C)C (some centres undefined)
not listed: [2] | [4]
inactive: all other assays above

C[C@@H]1CCC[C@H](C)N1
not listed: [2]
inactive: all other assays above

O=C1c2ccccc2C(=O)C1c1ccc(Br)cc1
not listed: [2] | [14] | [19]
inactive: all other assays above

Cc1cccc(Nc2ccccc2C(=O)O)c1C
not listed: [2] | [10] | [14] | [18]
inactive: all other assays above

OCCN1C[C@H](O)[C@@H](O)[C@H](O)[C@H]1CO
not listed: [2]
inactive: all other assays above

COc1ccccc1OC(=O)Oc1ccccc1OC
not listed: [2] | [14]
inactive: all other assays above

CCN(CC)C(=O)c1cccc(C)c1
not listed: [2] | [4]
inactive: all other assays above

CC1CCc2cc(F)cc3c(=O)c(C(=O)O)cn1c23 (centres undefined)
not listed: [2] | [4] | [18]
inactive: all other assays above

CC(=O)OC[C@H]1O[C@@](COC(C)=O)(O[C@H]2O[C@H](COC(C)=O)[C@@H](OC(C)=O)[C@H](OC(C)=O)[C@H]2OC(C)=O)[C@@H](OC(C)=O)[C@@H]1OC(C)=O
not listed: [2] | [4]
inactive: all other assays above

NS(=O)(=O)c1cc2c(cc1C(F)(F)F)NCNS2(=O)=O
not listed: [2] | [18]
inactive: all other assays above

CC(O)CCCCn1c(=O)c2c(ncn2C)n(C)c1=O (centres undefined)
not listed: [2] | [10]
inactive: all other assays above

CC(=O)NCc1c(I)c(NC(C)=O)c(I)c(C(=O)O)c1I
not listed: [2] | [4] | [18]
inactive: all other assays above

CCCCCC(N)=O
not listed: [2] | [10]
inactive: all other assays above

CCCCCCCC(=O)OCC(COC(=O)CCCCCCC)OC(=O)CCCCCCC
not listed: [2] | [4] | [10]
inactive: all other assays above

CC(=O)SC[C@@H](Cc1ccccc1)C(=O)NCC(=O)OCc1ccccc1
not listed: [2] | [10] | [15] | [19]
inactive: all other assays above

CC(=O)Nc1ccc(OCCOCCOc2ccc(NC(C)=O)cc2)cc1
not listed: [2]
inactive: all other assays above

CC(=O)NS(=O)(=O)c1ccc(N)cc1
not listed: [2]
inactive: all other assays above

NC(=O)CCCCC1CCSS1 (centres undefined)
not listed: [2]
inactive: all other assays above

CC(=O)N(CC(O)CN(C(C)=O)c1c(I)c(C(=O)NCC(O)CO)c(I)c(C(=O)NCC(O)CO)c1I)c1c(I)c(C(=O)NCC(O)CO)c(I)c(C(=O)NCC(O)CO)c1I (centres undefined)
not listed: [2] | [4]
inactive: all other assays above

CC1(C)[C@@H](OC(=O)CCC(=O)O)CC[C@]2(C)[C@H]3C(=O)C=C4[C@@H]5C[C@@](C)(C(=O)O)CC[C@]5(C)CC[C@@]4(C)[C@]3(C)CC[C@@H]12
not listed: [2]
inactive: all other assays above

CC(C)CCOC(=O)c1ccc(N(C)C)cc1
not listed: [2]
inactive: all other assays above

C/C=C/C(=O)N(CC)c1ccccc1C
not listed: [2] | [4] | [15]
inactive: all other assays above

O=C1C(c2[nH]c3ccccc3c2O)=Nc2ccccc21
not listed: [2] | [18]
inactive: all other assays above

CC(=O)OCC(=O)[C@@]1(O)CC[C@H]2[C@@H]3CCC4=CC(=O)C=C[C@]4(C)[C@@]3(F)[C@@H](O)C[C@@]21C
not listed: [2] | [4]
inactive: all other assays above

OC(CCN1CCCC1)(c1ccccc1)C1CCCCC1 (centres undefined)
not listed: [2] | [14]
inactive: all other assays above

CCOC(N)=O
not listed: [2] | [4]
inactive: all other assays above

Cc1c(Cn2ccnc2)c2ccccc2n1CCC(=O)O
not listed: [2] | [4] | [18]
inactive: all other assays above

CCCOC(=O)c1ccc(N)cc1
not listed: [2] | [10] | [14] | [15]
inactive: all other assays above

O=C(O)[C@@H]1[C@H]2C[C@H]3c4[nH]c5ccccc5c4CCN3C[C@@H]2CC[C@@H]1O
not listed: [2] | [14] | [17]
inactive: all other assays above

O=C(O)COC(=O)Cc1ccccc1Nc1c(Cl)cccc1Cl
active: [10] 26.6 µM
not listed: [2]
inactive: all other assays above

COC(=O)c1cccnc1
not listed: [2]
inactive: all other assays above
